An excerpt weighted towards active compounds, which were near 0.4% of everything screened.
TRPML1 inh: qHTS for Inhibitors of the Human Mucolipin Transient Receptor Potential 1 (TRPML1); Mucolipin-1 (Homo sapiens), Q9GZU1; activity change, negative = inhibition, % (no concentration beside the values); 390,000 tested, 0.02% active; TRPML1-inducible cells, Ca2+ dye fluorescence, FDSS; stronger effect = lower value; inhibition of EC80 agonist-evoked calcium signal; AID 624415, 2012; in the data active means activity change below about -50%; inconclusive means between about -30% and that limit;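 further: stimulus is agonist 54-4 at its EC80 concentration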
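TRPML1-DL cells, Tet-induced overnight (~16 h, 37 °C) at 1,500 cells/well, were loaded with Ca8 no-wash dye plus quencher for 45-90 min at room temperature. Compounds were pinned during FDSS kinetic reading; agonist 54-4 at EC80 (4 uM final) then added.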
TRPV1 potentiator: HTS Assay for Compounds that Act as Potentiators of the Vanilloid Receptor 1; Transient receptor potential cation channel subfamily V member 1 (Homo sapiens), Q8NER1; TRPV1-expressing cells, Fluo-8 calcium influx, capsaicin EC20 potentiation; potentiation, % at 8.33 µM; 320,000 tested, 0.02% active; AID 540277, 2011; in the data active means potentiation above about 80%; inconclusive means between about 30% and that limit
Target sequence (Q8NER1 whole entry, looked up): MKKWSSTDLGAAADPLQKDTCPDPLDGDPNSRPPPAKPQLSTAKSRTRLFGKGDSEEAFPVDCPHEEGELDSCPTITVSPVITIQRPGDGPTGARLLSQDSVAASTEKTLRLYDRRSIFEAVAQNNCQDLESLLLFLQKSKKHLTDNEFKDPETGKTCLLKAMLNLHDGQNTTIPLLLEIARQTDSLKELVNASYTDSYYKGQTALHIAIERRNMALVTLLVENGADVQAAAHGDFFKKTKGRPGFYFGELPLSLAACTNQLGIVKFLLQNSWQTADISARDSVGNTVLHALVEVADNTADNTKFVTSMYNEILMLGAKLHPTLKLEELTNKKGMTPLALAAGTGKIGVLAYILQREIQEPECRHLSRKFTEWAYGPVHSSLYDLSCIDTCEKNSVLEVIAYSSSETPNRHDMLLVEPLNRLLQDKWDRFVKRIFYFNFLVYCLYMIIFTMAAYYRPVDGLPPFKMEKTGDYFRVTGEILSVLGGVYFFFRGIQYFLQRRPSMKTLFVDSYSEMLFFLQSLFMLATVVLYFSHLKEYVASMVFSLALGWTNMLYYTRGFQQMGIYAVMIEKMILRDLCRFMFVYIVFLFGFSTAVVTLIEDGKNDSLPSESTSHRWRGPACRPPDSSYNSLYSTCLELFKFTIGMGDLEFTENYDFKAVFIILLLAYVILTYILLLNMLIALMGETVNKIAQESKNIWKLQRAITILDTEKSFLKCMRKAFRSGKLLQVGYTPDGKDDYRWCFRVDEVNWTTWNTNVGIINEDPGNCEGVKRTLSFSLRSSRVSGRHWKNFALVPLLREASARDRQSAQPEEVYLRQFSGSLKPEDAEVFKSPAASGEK
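TRPV1-expressing cells were cultured overnight at 35.5C and loaded with Fluo-8 calcium dye for 40 to 90 min at room temperature. After a 10 s baseline, compound was added and calcium influx was read kinetically for 3 min (ex 480/em 520 nm).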
TRPV1 agonist: HTS Assay for Compounds that Act as Agonists of the Vanilloid Receptor 1; AID 540275, 2011; Transient receptor potential cation channel subfamily V member 1 (Homo sapiens), Q8NER1; TRPV1-expressing cells, Fluo-8 calcium influx, agonist mode; activation, % at 8.33 µM; 320,000 tested, 0.19% active; in the data active means activation above about 80%; inconclusive means between about 30% and that limit
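Fluo-8 calcium influx in TRPV1-expressing cells, kinetic read (ex 480/em 520 nm). Compound added and read 3 min for agonist activity, followed by capsaicin at EC20 final and 2 min further read for enhancement.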
USP1 inh: Inhibitors of USP1/UAF1: Primary Screen; Ubiquitin carboxyl-terminal hydrolase 1 (Homo sapiens), O94782; recombinant USP1/UAF1, Ub-Rhodamine cleavage fluorescence; Potency, µM (highest dose often 57.1 µM), usual class: inhibitors; 390,000 tested, 0.23% active; active means well fitted inhibition curve with a large enough effect; inconclusive means small, poorly fitted or top-dose-only effect; inactive means no such curve, though single readings can be large or run the other way; further: nearly all actives have a fitted effect of over 60% in size
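1 nM enzyme complex + cpd, 15 min RT; start with Ub-Rho 150nM final; kinetic fluorescence ex 480/em 540, 6 reads q60 s. Buffer 50mM HEPES pH 7.8, 0.5mM EDTA, 0.1 mg/ml BSA, 1mM TCEP, 0.01% Tween-20.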
TRPML1 ag: qHTS for Agonists of the Human Mucolipin Transient Receptor Potential 1 (TRPML1); Mucolipin-1 (Homo sapiens), Q9GZU1; activation, % (no concentration beside the values); TRPML1-expressing cells, Ca2+ dye fluorescence, FDSS; 410,000 tested, 0.12% active; in the data active means activation above about 50%; inconclusive means mostly about 30% to 49%
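Cells: TRPML1-DL, 1X Tet inducer, ~16 h at 37 degrees C/5% CO2. Dye: ABD Ca8 no-wash + quencher, 45-90 min RT. Read: 10 s baseline, compound add, 110 s agonist phase; 54-4 EC80 (4uM final), 110 s antagonist phase.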
Each line names hits and unclear results; the compound was inactive in the other large screens; ! = repeats disagree.

COC(=O)CCC(=O)NNC(=O)CCC(=O)Nc1cccc(Cl)c1C	none
O=C(Nc1ccc(Br)cc1F)N1CC=C(c2c[nH]c3ccccc23)CC1	none (no result: TRPV1 potentiator, TRPV1 agonist)
COc1ccc(C(=O)NNC(=O)c2ccc(C(C)(C)C)cc2)cc1	none
O=C1c2cccc3c(O)ccc(c23)C(=O)N1Cc1ccco1	TRPV1 agonist inconclusive, USP1 inh 28µM, TRPML1 ag 99
COc1cccc(OCc2cc(C(=O)N3CCC(C(O)C(C)C)CC3)no2)c1 (stereo not given)	TRPV1 agonist inconclusive
CCOC(=O)c1ccc(NC(=O)CN(c2ccc(C)cc2)S(=O)(=O)c2c(C)nn(C)c2C)cc1	none
CCCSc1ccc(-c2nn(-c3ccccc3)cc2/C=C(/C#N)C(=O)N2CCOCC2)cc1	TRPV1 agonist 101.0
CCN(c1ccccc1)c1cc2ccccc2c(=O)[nH]1	USP1 inh 25µM
Cc1n[nH]c(C)c1N1C(=O)c2cccc3c(N4CCCCCC4)ccc(c23)C1=O	TRPV1 agonist inconclusive, USP1 inh 25µM, TRPML1 ag 61
Cc1nc(N2CCN(c3ccccn3)CC2)c2c(C)c(C(=O)Nc3ccc(F)cc3F)sc2n1	TRPV1 agonist inconclusive
COc1ccc(-[n+]2c(C)cc(/C=C3\Sc4ccccc4N3C)cc2C)cc1	TRPV1 potentiator inconclusive, TRPV1 agonist inconclusive, TRPML1 ag 69
Cc1cc(-c2ccc(C(C)C)c(S(=O)(=O)N3CCOc4ccccc43)c2)on1	TRPML1 ag 138.7
COc1ccccc1/C=C/C=C1\Oc2c(ccc(O)c2CN2CCN(CCO)CC2)C1=O	USP1 inh 31.6µM
CCc1ccc(NC(=O)c2cc(C)on2)cc1	TRPV1 agonist inconclusive
O=C(NCc1ccc(F)cc1)C1CCCN1C(=O)Nc1ccc(Cl)cc1 (stereo not given)	none
CC(=O)Nc1ccc(N2C(=O)c3cccc4c(O)ccc(c34)C2=O)cc1	TRPV1 agonist inconclusive, USP1 inh 28µM, TRPML1 ag 72
CCN(C(=O)COC(=O)c1cncc(Br)c1)C1CCS(=O)(=O)C1 (stereo not given)	TRPV1 potentiator 80
CCN1N=C(c2ccccc2)Cn2c1nc1ccccc12	TRPV1 agonist 90
CCOC(=O)c1c(C)c(C(=O)NCc2cccs2)c(C)n1C	TRPML1 inh -56.7
COc1ccc(-n2c(NC(=O)c3ccc(Br)o3)c(C#N)c3nc4ccccc4nc32)cc1	none (no result: TRPML1 inh, USP1 inh, TRPML1 ag)
COc1ccc(C(=O)/C=C2\Sc3ccccc3N2C)cc1	TRPV1 agonist inconclusive
COc1ccc(CC(=O)NNC(=S)Nc2ccc(Br)cc2)cc1	none
CCc1ccc(S(=O)(=O)Nc2ccc(O)c3c(=O)cc(-c4ccccc4Cl)oc23)cc1	USP1 inh inconclusive
CN(Cc1cnn(C)c1)Cc1nc(COc2ccccc2)no1	none
COc1cccc(CNc2ccc([N+](=O)[O-])cc2C)c1	none
CCN(CC)c1ccc2c(c1)OC(N)=C(C#N)C2c1cccnc1 (stereo not given)	USP1 inh inconclusive, TRPML1 ag 70
COc1ccc(NC2CCCN(C(=O)CSc3ccccc3)C2)cc1 (stereo not given)	TRPV1 agonist inconclusive
Cc1nc(N2CCOCC2)c2c(C)c(C(=O)Nc3ccccc3Cl)sc2n1	TRPV1 agonist inconclusive
O=C(C1=NOC(CNc2ncc(C(F)(F)F)cc2Cl)C1)N1CCOCC1 (stereo not given)	TRPV1 agonist 121
Cc1ncoc1C(=O)Nc1ccc(Oc2ccccc2)cc1	TRPV1 agonist 84
Cc1ccc(C(=O)Nc2ccc(SC(F)F)cc2)s1	TRPV1 agonist 85.8
O=C(CCc1cccc(Cl)c1)N1CCCC(Nc2ccccc2)C1 (stereo not given)	TRPV1 agonist 84
COc1ccc(NC2CCCN(C(=O)CCOc3ccccc3)C2)cc1 (stereo not given)	TRPV1 agonist 82
Cc1ccc(C)n1-c1ccc(N(C)C)cc1	USP1 inh inconclusive
CCOC(=O)c1c(C)c(C(=O)NCc2ccco2)c(C)n1C	none
COc1ccc(NC(=O)CCCSc2nc(-c3ccco3)cc(C(F)(F)F)n2)cc1OC	TRPV1 agonist 83.2
O=C(Nc1ccc(Cl)cc1)c1ccc(Br)cc1F	TRPV1 agonist 83.0
CN(C)S(=O)(=O)c1ccc(C(=O)OCC(=O)Nc2ccc(OC(F)F)cc2)cc1	none
Cc1cc(C)c(O)c(NC(=S)NC(=O)Cc2ccccc2)c1	TRPV1 agonist 81
Cc1ccc(N2CCN(C(=O)N3CCCC3)CC2)cc1C	TRPV1 agonist 93.5
O=S(=O)(Nc1cccc2cccnc12)c1ccc(S(=O)(=O)N2CCCC2)cc1	TRPML1 ag 66
O=C(Cc1ccc(F)cc1)Nc1cccc(-c2ccc3nncn3n2)c1	none
O=C(CC1CCCC1)N1CCCC(Nc2ccc(F)cc2)C1 (stereo not given)	none
NC(=O)c1cc[n+](CC2=C(C(=O)O)N3C(=O)[C@@H](NC(=O)C(c4ccccc4)S(=O)(=O)[O-])[C@H]3SC2)cc1 (stereo not given in full)	USP1 inh 35µM
N=C1/C(=C\c2coc3ccccc3c2=O)C(=O)N=C2SC(c3ccncc3)=NN12	TRPV1 agonist 91, USP1 inh 28µM, TRPML1 ag 112
CCCn1nc(NC(=O)COC)c2cc3cc(C)ccc3nc21	TRPV1 potentiator inconclusive (no result: TRPML1 inh, TRPML1 ag)
COc1ccccc1OCCC(=O)OCC(=O)NC(C)c1ccccc1 (stereo not given)	none
Cc1sc2ncnc(NCC(c3ccco3)N(C)C)c2c1C (stereo not given)	TRPV1 agonist 86
Cn1nc(C(C)(C)C)cc1C(=O)N1CCC(C)(C(=O)NS(=O)(=O)C2CC2)C1 (stereo not given)	none (no result: TRPML1 inh, TRPV1 potentiator, TRPV1 agonist, USP1 inh)
COc1ccc(C2=CC3=C(Br)C(=O)C(C)(OC(=O)c4ccco4)C(=O)C3=CO2)cc1 (stereo not given)	USP1 inh 25µM
O=C(Nc1nnc(-c2ccccc2Cl)o1)c1nc2ccccc2s1	TRPML1 ag 65
CC(C)Cc1nc(N2CCN(C(=O)C(C)C)CC2)c(C#N)c2c1CCC2	none
CC(C)(C)OC(=O)N(CCc1ccccc1)Cc1ccccc1OCc1cccc(NC(=O)C2CCC2)c1	none (no result: TRPV1 potentiator, TRPV1 agonist)
